Bioassay records as filed in PubChem BioAssay.
TDP1 cell noCPT: qHTS for Inhibitors of human tyrosyl-DNA phosphodiesterase 1 (TDP1): qHTS in cells in absence of CPT; DT40 Tdp1-/- hTDP1 cells, no CPT, ATP luminescence, 48 h; Potency, µM (highest dose often 46.2 µM), without a hit: at the top dose activity change, negative = growth inhibition, most hits filed as inhibitors; 420,000 tested, 15% active; AID 686978, 2013; note: nearly all actives have a fitted effect of over 55% in size
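Luminescent ATP content (CellTiter-Glo) served as the growth readout. Knockout chicken DT40 cells expressing human TDP1 were exposed to compounds without camptothecin for a minimum 48 hr at 37 °C.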
PLK1 PBD inh: blocks phosphopeptide binding to human PLK1 polo-box domain; P53350; Plk1 PBD binding of FITC phosphopeptide, fluorescence polarization; Potency, µM, inactives show max response, negative = inhibition, usual class: inhibitors; 360,000 tested, 2.8% active; note: series mostly up to about 57 µM; nearly all actives have a fitted effect of over 65% in size
VDR inh: vitamin D3 receptor (human) inhibition; P11473; VDR-SRC2-3 peptide fluorescence polarization, 2 h; Potency, µM, without a hit: max response, negative = inhibition, hits mostly inhibitors; 400,000 tested, 0.93% active
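Two reagent solutions held at 4 deg C in the dark were dispensed, compounds pinned at 23 nl, and the mixture incubated 2 h at room temperature. Read-out: fluorescence polarization of VDR–SRC2-3 peptide binding.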
KAT2A inh: blocks human GCN5L2 histone acetyltransferase | AID 504327 | GCN5L2 HAT assay, ThioGlo1 CoA-SH fluorescence | Potency, µM (titrated, usually from 58.9 µM), inactives show at the top dose activity change, negative = inhibition, most hits filed as inhibitors | 390,000 tested, 0.21% active
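Fluorescence readout, Ex340nm/Em540nm: ThioGlo1 (50uM final) reacts with free CoA thiol released as 20nM GCN5L2 acetylates H3(1-25) peptide (75uM) using acetyl-CoA (70uM). Compound and enzyme sat 15 min beforehand; 20 min room-temperature reaction.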
DT40 TDP1 CPT: growth inhibition of DT40 Tdp1-/-;hTDP1 cells with camptothecin (screen for TDP1 inhibitors); chicken DT40 Tdp1-/-;hTDP1 cells + 20 nM CPT, ATP luminescence, 48 h; Potency, µM (titrated, usually from 46.2 µM), for the others: at the top dose activity change, negative = growth inhibition, actives largely listed as inhibitors; 420,000 tested, 12% active; AID 686979; note: nearly all actives have a fitted effect of over 55% in size
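Cell growth measured by CellTiter-Glo luminescence after a minimum 48 h, 37 C compound exposure with 20 nM CPT in Tdp1-knockout DT40 cells stably expressing hTDP1, seeded 400/well; qHTS titration format.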
TDP1 inh: TDP1 (human) enzyme inhibition | recombinant TDP1, AlphaScreen DNA substrate cleavage | Q9NUW8 | Potency, µM (titrated, usually from 130 µM), for inactives: at the highest dose activity change, negative = inhibition, actives largely listed as inhibitors | 350,000 tested, 0.28% active; note: nearly all actives have a fitted effect of over 40% in size
Target sequence (Q9NUW8 whole entry, looked up): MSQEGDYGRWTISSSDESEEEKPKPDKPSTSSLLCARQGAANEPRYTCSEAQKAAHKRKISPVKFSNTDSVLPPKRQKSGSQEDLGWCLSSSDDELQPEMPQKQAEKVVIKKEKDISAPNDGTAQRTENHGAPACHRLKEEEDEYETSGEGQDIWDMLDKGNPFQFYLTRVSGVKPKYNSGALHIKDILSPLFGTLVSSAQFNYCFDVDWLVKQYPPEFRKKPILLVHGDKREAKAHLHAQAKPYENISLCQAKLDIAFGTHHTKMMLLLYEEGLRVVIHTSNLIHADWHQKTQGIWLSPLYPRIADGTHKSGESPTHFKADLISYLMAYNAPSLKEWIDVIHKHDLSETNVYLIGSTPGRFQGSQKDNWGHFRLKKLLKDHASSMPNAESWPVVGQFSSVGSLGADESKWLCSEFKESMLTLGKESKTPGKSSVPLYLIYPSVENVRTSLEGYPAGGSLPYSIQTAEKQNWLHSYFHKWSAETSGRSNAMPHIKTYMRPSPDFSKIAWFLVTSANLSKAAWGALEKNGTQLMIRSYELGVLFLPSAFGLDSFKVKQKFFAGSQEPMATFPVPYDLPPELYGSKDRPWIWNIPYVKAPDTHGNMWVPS
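Recombinant E. coli-expressed Tdp1 (1 nM) preincubated with compound 15 min at RT, then 5'-biotin/3'-phosphotyrosine-FITC DNA substrate (15 nM) added for 5 min. AlphaScreen beads (10 ug/ml) added, 10 min RT; tyrosine-FITC cleavage read as signal loss.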
* marks the source's active call; other numbers are inactive results; [ ] = remark or other dose. Rows were chosen to be rich in hits. Some 18% of all compounds tested hit in one or more screens of this group. Calls come from the whole dose curve; as a rule, active = well fitted curve in the direction sought with a large enough effect; inconclusive = small, poorly fitted or top-dose-only effect, or another doubt; inactive = no such curve, though single readings can be large; an effect the other way counts as inactive or inconclusive. % is set by controls: 0 for no effect and ±100 for the full control effect; potency is the fitted concentration of half-maximal effect.

What do the screens show for `CC(=O)Nc1ccc(S(=O)(=O)N(C)CC(=O)N(C)Cc2sccc2C)cc1`?
TDP1 cell noCPT: -11.0%; PLK1 PBD inh: 2.9%; VDR inh: -1.6%; KAT2A inh: -12.6%; DT40 TDP1 CPT: -5.6%; TDP1 inh: -0.3%

What do the screens show for `CC(C)(C)OC(=O)C(Cc1ccc(OC(C)(C)C)cc1)NC(=O)CNC(=O)CNC(=O)OCc1ccccc1` (configuration not stated)?
TDP1 cell noCPT: inconclusive; PLK1 PBD inh: 1.9%; VDR inh: 10.7%; KAT2A inh: -2.2%; DT40 TDP1 CPT: inconclusive; TDP1 inh: 5.4%

What do the screens show for `COC(=O)CN1C(=O)CSc2ccc(S(=O)(=O)Nc3ccc(C)c(Cl)c3)cc21`?
TDP1 cell noCPT: inconclusive; VDR inh: -0.6%; KAT2A inh: -1.4%; DT40 TDP1 CPT: inconclusive; TDP1 inh: 11.3%

What do the screens show for `C#C[C@]1(O)CCC2C3CCC4=CC(=O)CCC4C3CC[C@@]21C` (some centres not stated)?
KAT2A inh: -17.1%; TDP1 inh: 10.7%[56.1 µM]

What do the screens show for `COc1ccc(/C=N/NC(=O)c2[nH]c3ccc(Cl)cc3c2-c2ccccc2)c(C(=O)O)c1OC`?
TDP1 cell noCPT: inconclusive; PLK1 PBD inh: -14.0%; VDR inh: inconclusive; KAT2A inh: -3.4%; DT40 TDP1 CPT: -25.6%

How did Clc1ccc(-c2ccc(-c3nn4c(-c5ccco5)nnc4s3)o2)cc1 do in these assays?
TDP1 cell noCPT: 10.3µM*; PLK1 PBD inh: inconclusive; VDR inh: -3.9%; DT40 TDP1 CPT: inconclusive

How did Brc1ccc(-c2nc3ncccn3c2NC2CCCCC2)o1 do in these assays?
TDP1 cell noCPT: inconclusive; PLK1 PBD inh: 21.2µM*; VDR inh: -19.6%; KAT2A inh: -5.8%; DT40 TDP1 CPT: 16.4µM*; TDP1 inh: 2.8%

How did COc1cc(C(=O)Nc2nc3c(s2)Cc2c(Br)ccc(OC)c2-3)cc(OC)c1OC do in these assays?
TDP1 cell noCPT: 14.6µM*; VDR inh: -9.3%; KAT2A inh: -5.0%; DT40 TDP1 CPT: 14.6µM*; TDP1 inh: 2.5%

What do the screens show for `COc1ccc(CNC(=O)c2cc(S(=O)(=O)N3CCCCC3)ccc2N2CCOCC2)cc1OC`?
TDP1 cell noCPT: 9.2µM*; PLK1 PBD inh: -12.3%; VDR inh: -25.3%; DT40 TDP1 CPT: inconclusive

What do the screens show for `O=C(COC(=O)c1cc(Br)c(Br)s1)NCCC1=CCCCC1`?
TDP1 cell noCPT: 20.6µM*; PLK1 PBD inh: -10.1%; VDR inh: -8.2%; KAT2A inh: 0.4%; DT40 TDP1 CPT: 23.1µM*; TDP1 inh: -2.7%

How did COc1ccc2cc3cc(C(=O)NCCN4CCc5ccccc5C4)oc3nc2c1 do in these assays?
TDP1 cell noCPT: inconclusive; PLK1 PBD inh: inconclusive; VDR inh: -2.2%; KAT2A inh: -24.8%; DT40 TDP1 CPT: inconclusive; TDP1 inh: 4.8%

What do the screens show for `Nc1nnc(-c2ccc([N+](=O)[O-])o2)s1`?
TDP1 cell noCPT: 9.2µM*; PLK1 PBD inh: -14.7%; VDR inh: 7.7%; DT40 TDP1 CPT: 18.4µM*

Results for Cc1cc(-c2ccc(S(=O)(=O)Nc3ccc(Br)c(C)c3)s2)on1 ?
TDP1 cell noCPT: 14.6µM*; VDR inh: 5.3%; KAT2A inh: -1.2%; DT40 TDP1 CPT: 23.1µM*; TDP1 inh: 0.0%

What do the screens show for `CC(C)OC(=O)C(C(=O)OC(C)C)=C1SC=CS1`?
TDP1 cell noCPT: inconclusive; VDR inh: -3.0%; KAT2A inh: -18.4%; DT40 TDP1 CPT: inconclusive; TDP1 inh: 0.0%

Results for COc1ncc2ncc(=O)n(C[C@H]3CCCO3)c2n1 ?
TDP1 cell noCPT: 3.8%; VDR inh: 5.1%; KAT2A inh: -9.8%; DT40 TDP1 CPT: 0.1%

What do the screens show for `COc1ccc(CN2CCN(C(=O)c3ccc(S(=O)(=O)N4CCCCCC4)cc3)CC2)cc1F`?
TDP1 cell noCPT: 20.6µM*; PLK1 PBD inh: -6.5%; VDR inh: -5.0%; KAT2A inh: -6.7%; DT40 TDP1 CPT: 20.6µM*; TDP1 inh: -1.4%

What do the screens show for `O=C(Nc1ccc(N2CCCC2)cc1)c1cc(Br)ccc1Cl`?
TDP1 cell noCPT: 4.61µM*; PLK1 PBD inh: -1.4%; VDR inh: -18.9%; KAT2A inh: -3.2%; DT40 TDP1 CPT: 3.66µM*

Results for S=C(Nc1cccc2ccccc12)NC1CCCCC1 ?
TDP1 cell noCPT: 16.4µM*; PLK1 PBD inh: -15.2%; VDR inh: 9.6%; KAT2A inh: -3.9%; DT40 TDP1 CPT: inconclusive; TDP1 inh: 1.2%

Results for Cc1ccc(OCC(=O)c2c(O)c3ccccc3oc2=O)cc1C ?
TDP1 cell noCPT: 14.6µM*; PLK1 PBD inh: -17.7%; VDR inh: 4.0%; KAT2A inh: -2.0%; DT40 TDP1 CPT: inconclusive; TDP1 inh: -4.4%

How did O=[N+]([O-])c1ccccc1N/N=C1\CC2CC=CC12 (configuration not stated) do in these assays?
TDP1 cell noCPT: -26.7%; PLK1 PBD inh: 5.0%; VDR inh: 0.0%; KAT2A inh: -1.2%; DT40 TDP1 CPT: -20.7%; TDP1 inh: 10.3%

What do the screens show for `C/C(=N\NS(=O)(=O)c1ccc(C)c([N+](=O)[O-])c1)c1cccs1`?
TDP1 cell noCPT: -20.4%; PLK1 PBD inh: inconclusive; VDR inh: -14.5%; KAT2A inh: -3.6%; DT40 TDP1 CPT: -19.8%; TDP1 inh: 2.7%

Results for COCCn1c(SCC(=O)Nc2cc(C)on2)nnc1-c1ccccc1 ?
TDP1 cell noCPT: -13.6%; PLK1 PBD inh: -10.7%; VDR inh: 6.9%; KAT2A inh: -3.2%; DT40 TDP1 CPT: -12.4%

Results for CCOC(=O)CSc1nc2c(sc3ccccc32)c(=O)n1Cc1ccc(C)cc1 ?
TDP1 cell noCPT: inconclusive; VDR inh: 9.9%; KAT2A inh: -3.8%; DT40 TDP1 CPT: 20.6µM*; TDP1 inh: -2.5%

What do the screens show for `CC(C)CCSc1nnc(N)s1`?
TDP1 cell noCPT: 17.3%; PLK1 PBD inh: -1.1%; VDR inh: -0.6%; KAT2A inh: -3.1%; DT40 TDP1 CPT: -1.1%; TDP1 inh: -1.9%

Results for Cc1cccc(NC(=S)NCCC(c2ccccc2)c2ccccc2)c1 ?
TDP1 cell noCPT: 16.4µM*; PLK1 PBD inh: inconclusive; VDR inh: inconclusive; KAT2A inh: 0.0%; DT40 TDP1 CPT: inconclusive; TDP1 inh: 5.6%

How did COC(=O)[C@@]12CCCN1[C@H](c1ccc(-c3ccccc3)cc1)[C@@H]1C(=O)N(C)C(=O)[C@@H]12 do in these assays?
TDP1 cell noCPT: 18.4µM*; PLK1 PBD inh: -9.1%; VDR inh: -6.8%; KAT2A inh: -7.1%; DT40 TDP1 CPT: 23.1µM*; TDP1 inh: 0.7%
